In all, about 5,500 compounds went through this assay and about 2,000 (36%) were called active. Another 18% or so got no clear call; they are omitted. Cut-off read from the data, not from the text of the source: active = normalized growth mostly below about 0.91 (no sharp cut-off); inconclusive = no clear call, values can overlap the other calls; inactive = mostly above about 0.92. This is one part of the list.
Assay: chemical genetic growth profiling, strain panel (AID 1159580);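 note: tested at 20 µM; growth read once vehicle control cultures reached saturation at 30 °C; 1 = growth at the plate median or of vehicle wells; lower values mean less growth of the strain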
Conditions: growth OD

Measured: normalized growth

Cc1ccnc(NS(=O)(=O)c2ccc(N)cc2)n1
inactive: S. cerevisiae deletion strains, locus YJR075W, strain HOC1, stronger effect = lower value 1.02 | S. cerevisiae deletion strains, locus YKL009W, strain mrt4, stronger effect = lower value 1.01 | S. cerevisiae deletion strains, locus YKL068W, stronger effect = lower value 1 | S. cerevisiae deletion strains, locus YKL085W, strain MDH1 (second series), stronger effect = lower value 1.01 | S. cerevisiae deletion strains, locus YKL085W, strain MDH1, stronger effect = lower value 1.01 | S. cerevisiae deletion strains, locus YKL160W, strain elf1, stronger effect = lower value 1.01 | S. cerevisiae deletion strains, locus YKL190W, strain CNB1, stronger effect = lower value 0.985 | S. cerevisiae deletion strains, locus YKR001C, strain vps1, stronger effect = lower value 1.02 | S. cerevisiae deletion strains, locus YKR026C, strain gcn3, stronger effect = lower value 1.01 | S. cerevisiae deletion strains, locus YKR091W, strain srl3, stronger effect = lower value 0.998 | S. cerevisiae deletion strains, locus YLL001W, strain dnm1, stronger effect = lower value 1.01 | S. cerevisiae deletion strains, locus YLL026W, stronger effect = lower value 1 | S. cerevisiae deletion strains, locus YLL041C, strain sdh2, stronger effect = lower value 1 | S. cerevisiae deletion strains, locus YLR027C, strain aat2, stronger effect = lower value 1 | S. cerevisiae deletion strains, locus YLR039C, strain RIC1, stronger effect = lower value 1.04 | S. cerevisiae deletion strains, locus YLR058C, strain SHM2, stronger effect = lower value 1.02 | S. cerevisiae deletion strains, locus YLR102C, strain apc9, stronger effect = lower value 1.01 | S. cerevisiae deletion strains, locus YLR113W, strain HOG1, stronger effect = lower value 0.984 | S. cerevisiae deletion strains, locus YLR221C, strain rsa3, stronger effect = lower value 0.98 | S. cerevisiae deletion strains, locus YLR258W, strain gsy2, stronger effect = lower value 0.975 | S. cerevisiae deletion strains, locus YLR262C, strain YPT6 (second series), stronger effect = lower value 1.04 | S. cerevisiae deletion strains, locus YLR262C, strain YPT6, stronger effect = lower value 1.05 | S. cerevisiae deletion strains, locus YLR268W, strain sec22, stronger effect = lower value 1.03 | S. cerevisiae deletion strains, locus YLR320W, strain mms22, stronger effect = lower value 0.961 | S. cerevisiae deletion strains, locus YLR330W, strain CHS5, stronger effect = lower value 1.01 | S. cerevisiae deletion strains, locus YLR342W, strain FKS1 (second series), stronger effect = lower value 1 | S. cerevisiae deletion strains, locus YLR342W, strain FKS1, stronger effect = lower value 1.01 | S. cerevisiae deletion strains, locus YLR357W, strain rsc2, stronger effect = lower value 1.04 | S. cerevisiae deletion strains, locus YLR370C, strain arc18, stronger effect = lower value 1 | S. cerevisiae deletion strains, locus YLR371W, strain rom2, stronger effect = lower value 1.01 | S. cerevisiae deletion strains, locus YLR384C, strain iki3, stronger effect = lower value 1.01 | S. cerevisiae deletion strains, locus YLR418C, strain cdc73, stronger effect = lower value 1.07 | S. cerevisiae deletion strains, locus YML016C, strain PPZ1, stronger effect = lower value 1.01 | S. cerevisiae deletion strains, locus YML032C, strain rad52, stronger effect = lower value 1.01 | S. cerevisiae deletion strains, locus YML120C, strain ndi1, stronger effect = lower value 1.02 | S. cerevisiae deletion strains, locus YML124C, strain tub3, stronger effect = lower value 1.01 | S. cerevisiae deletion strains, locus YMR058W, strain fet3, stronger effect = lower value 1 | S. cerevisiae deletion strains, locus YMR078C, strain ctf18, stronger effect = lower value 1.01 | S. cerevisiae deletion strains, locus YMR125W, strain sto1, stronger effect = lower value 0.995 | S. cerevisiae deletion strains, locus YMR129W, stronger effect = lower value 0.998 | S. cerevisiae deletion strains, locus YMR205C, strain PFK2, stronger effect = lower value 1.01 | S. cerevisiae deletion strains, locus YMR223W, strain ubp8, stronger effect = lower value 1 | S. cerevisiae deletion strains, locus YMR231W, strain pep5, stronger effect = lower value 1 | S. cerevisiae deletion strains, locus YMR263W, strain SAP30, stronger effect = lower value 0.996 | S. cerevisiae deletion strains, locus YMR307W, strain GAS1, stronger effect = lower value 1.01 | S. cerevisiae deletion strains, locus YNL067W, strain RPL9B, stronger effect = lower value 1.02 | S. cerevisiae deletion strains, locus YNL071W, strain lat1, stronger effect = lower value 0.987 | S. cerevisiae deletion strains, locus YNL128W, strain TEP1, stronger effect = lower value 1.02 | S. cerevisiae deletion strains, locus YNL153C, strain GIM3, stronger effect = lower value 1.01 | S. cerevisiae deletion strains, locus YNL183C, strain NPR1, stronger effect = lower value 0.972 | S. cerevisiae deletion strains, locus YNL209W, strain ssb2, stronger effect = lower value 0.982 | S. cerevisiae deletion strains, locus YNL233W, strain BNI4, stronger effect = lower value 1.01 | S. cerevisiae deletion strains, locus YNL248C, strain rpa49, stronger effect = lower value 1.01 | S. cerevisiae deletion strains, locus YNL250W, strain rad50, stronger effect = lower value 1.03 | S. cerevisiae deletion strains, locus YNL271C, strain bni1, stronger effect = lower value 1.02 | S. cerevisiae deletion strains, locus YNL298W, strain CLA4, stronger effect = lower value 1.02 | S. cerevisiae deletion strains, locus YNL307C, strain MCK1, stronger effect = lower value 1.02 | S. cerevisiae deletion strains, locus YNL322C, strain KRE1 (second series), stronger effect = lower value 0.998 | S. cerevisiae deletion strains, locus YNL322C, strain KRE1, stronger effect = lower value 1 | S. cerevisiae deletion strains, locus YNR049C, strain mso1, stronger effect = lower value 1.01 | S. cerevisiae deletion strains, locus YNR052C, strain pop2, stronger effect = lower value 1.03 | S. cerevisiae deletion strains, locus YOL006C, strain TOP1, stronger effect = lower value 1.03 | S. cerevisiae deletion strains, locus YOL012C, strain htz1 1.03 | S. cerevisiae deletion strains, locus YOL147C, strain pex11, stronger effect = lower value 1.02 | S. cerevisiae deletion strains, locus YOR001W, strain rrp6, stronger effect = lower value 1.01 | S. cerevisiae deletion strains, locus YOR061W, strain CKA2, stronger effect = lower value 1.01 | S. cerevisiae deletion strains, locus YOR069W, strain VPS5, stronger effect = lower value 1.01 | S. cerevisiae deletion strains, locus YOR070C, strain gyp1, stronger effect = lower value 0.989 | S. cerevisiae deletion strains, locus YOR080W, strain dia2, stronger effect = lower value 1.01 | S. cerevisiae deletion strains, locus YOR083W, strain WHI5, stronger effect = lower value 0.979 | S. cerevisiae deletion strains, locus YOR106W, strain vam3, stronger effect = lower value 0.975 | S. cerevisiae deletion strains, locus YOR136W, strain idh2, stronger effect = lower value 1.01 | S. cerevisiae deletion strains, locus YOR144C, strain elg1, stronger effect = lower value 1.02 | S. cerevisiae deletion strains, locus YOR184W, strain ser1, stronger effect = lower value 1.03 | S. cerevisiae deletion strains, locus YOR231W, strain MKK1, stronger effect = lower value 0.98 | S. cerevisiae deletion strains, locus YOR265W, strain rbl2, stronger effect = lower value 1.01 | S. cerevisiae deletion strains, locus YOR270C, strain vph1, stronger effect = lower value 1.04 | S. cerevisiae deletion strains, locus YOR290C, strain snf2, stronger effect = lower value 0.964 | S. cerevisiae deletion strains, locus YOR316C, strain cot1, stronger effect = lower value 1.01 | S. cerevisiae deletion strains, locus YPL051W, strain arl3, stronger effect = lower value 1.01 | S. cerevisiae deletion strains, locus YPL055C, strain LGE1, stronger effect = lower value 0.988 | S. cerevisiae deletion strains, locus YPL078C, strain atp4, stronger effect = lower value 1.03 | S. cerevisiae deletion strains, locus YPL106C, strain sse1, stronger effect = lower value 0.968 | S. cerevisiae deletion strains, locus YPL240C, strain hsp82, stronger effect = lower value 0.989 | S. cerevisiae deletion strains, locus YPL241C, strain CIN2, stronger effect = lower value 1.01 | S. cerevisiae deletion strains, locus YPL256C, strain CLN2, stronger effect = lower value 0.965 | S. cerevisiae deletion strains, locus YPR119W, strain clb2, stronger effect = lower value 1.01 | S. cerevisiae deletion strains, locus YPR141C, strain kar3, stronger effect = lower value 1.03 | S. cerevisiae deletion strains, locus YPR163C, strain tif3, stronger effect = lower value 1.03 | S. cerevisiae deletion strains, locus YPR167C, strain met16, stronger effect = lower value 1 | S. cerevisiae deletion strains, strain wtn01, stronger effect = lower value 1.02 | S. cerevisiae strains, strain wild type, stronger effect = lower value 0.999

From PubChem BioAssay AID1159580 (chemical genetic matrix, 2015)
